From PubChem BioAssay

These compounds were tested on Fibrinogen (Alexa647-labelled) (assay: Alexa647-fibrinogen binding to printed small molecules – biochemical, small-molecule microarray, 635/667 nm fluorescence, artefact control for SMM control-protein annotation, profiling panel (AID 1131;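 also: z-score merges 667 nm fluorescence with per-spot signal-to-noise over triplicate slides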)). Details: fibrinogen-A647 binding fluorescence, higher = more signal.

Row | Compound | composite z-score
1 | COCCCNC(=O)[C@@H]1c2ccccc2C(=O)N(C2Cc3ccccc3C2)[C@H]1c1ccc(CO)cc1 | -0.284
2 | COc1ccc([Si](C)(C)[C@H]2[C@H](CCO)O[C@@]3(C(=O)N(Cc4ccccc4)c4ccc(N5CCOC5=O)cc43)[C@@H]2C)cc1 | 0.773
3 | C[C@@]12COC[C@]13C=C(Br)[C@H](C2)[C@@]1(CO1)C3=O | -0.376
4 | Nc1cc(Br)ccc1C(=O)O | 0.777
5 | COC(=O)[C@@]1(Cc2ccccc2)[C@H]2c3cc(C(=O)N(C)C)n(CCn4cc([N+](=O)[O-])nc4C)c3C[C@H]2CN1C(=O)c1ccccc1 | 0.989
6 | C=C(/C(=C/C[C@@H](OC(C)=O)c1ccc(CO)o1)c1cc(C(=O)OC)ccc1OC)C(C)C | 0.0384
7 | CC(C)C(=C=CC[C@H](O)c1cccc(OCCO)c1)CCO | -1
8 | C=CCN1C(=O)[C@]2(O[C@H](CCO)[C@@H]([Si](C)(C)c3ccc(OC)cc3)[C@@H]2C)c2cc(NC(=O)c3ccc(OC)cc3)ccc21 | 0.318
9 | CC(=O)NCCCC[C@@H]1NC(=O)[C@@H]2C[C@H](C(=O)NCCCCCCN)[C@H](c3cccc(OCCO)c3)N2C1=O | 1.01
10 | CN(C)CCCCNC(=O)[C@H]1C[C@H]2C(=O)N[C@@H](CCCC[N+](C)(C)C)C(=O)N2[C@H]1c1ccc(O)cc1 | -1.24
11 | CC(C)N1CC=CC23O[C@@H]4/C=C\CCCOC(=O)C4[C@H]2C(=O)N(CCCCCCO)[C@@H]3C1=O (stereo not given in full) | -1.38
12 | O=C(CS)NCCCCCCNC(=O)[C@@H]1C[C@@H]2C(=O)NCC(=O)N2[C@@H]1c1ccc(O)cc1 | -0.975
13 | COc1ccc([Si](C)(C)[C@H]2[C@H](CCO)O[C@@]3(C(=O)N(Cc4ccccc4)c4ccc(N5C(=O)c6ccccc6Oc6ccccc65)cc43)[C@@H]2C)cc1 | -0.0167
14 | NC(=O)[C@H]1[C@@H]2C(=O)O[C@@H](c3ccccc3)[C@@H](c3ccccc3)N2[C@@H](c2ccc(O)cc2)[C@]12C(=O)Nc1ccccc12 | -1.61
15 | [N-]=[N+]=NCc1ccccc1[C@@H]1OC(c2ccc(OCCCO)cc2)=N[C@]1(Cc1ccccc1)C(=O)NCCN1CCOCC1 | 0.514
16 | O=C1C2C=CC(C(O)c3ccc4c(c3)OCO4)N(Nc3ccccc3)C2C(=O)N1c1ccccc1 (stereo not given) | 0.979
17 | O=C(CS)NCCCCCNC(=O)[C@@H]1C[C@@H]2C(=O)N[C@@H](Cc3ccccc3)C(=O)N2[C@@H]1c1cccc(OCCO)c1 | 0.284
18 | NCCCCCNC(=O)[C@@H]1C[C@@H]2C(=O)N3CCC[C@H]3C(=O)N2[C@@H]1c1ccc(O)cc1 | 0.788
19 | COc1cc(NN2C(C(O)c3ccccc3)C=CC3C(=O)N(C)C(=O)C32)cc(OC)c1OC (stereo not given) | 0.959
20 | CC=CC(O)C1C=CC2C(=O)NC(=O)C2N1Nc1ccccn1 (stereo not given) | 0.657
21 | COCCOC(=O)N1C(=O)[C@@]2(c3ccccc31)[C@H](c1ccccc1OCCO)N1[C@H](c3ccccc3)[C@H](c3ccccc3)OC(=O)[C@H]1[C@@H]2C(N)=O | 0.955
22 | COc1cc(NN2C(C(O)c3ccc(I)cc3)C=CC3C(=O)N(c4ccccc4)C(=O)C32)cc(OC)c1OC (stereo not given) | 0.993
23 | [N-]=[N+]=NCc1ccccc1[C@@H]1OC(c2ccc(OCCCO)cc2)=N[C@]1(Cc1ccccc1N=[N+]=[N-])C(=O)NCCN1CCOCC1 | 0.983
24 | C=C(/C(=C/C[C@H](OC(=O)c1ccncc1)c1ccccc1OCCO)c1cnc2ccccc2c1)C(C)C | 0.958
25 | C=CCNC(=O)[C@@H]1[C@H]2C(=O)O[C@H](c3ccccc3)[C@H](c3ccccc3)N2[C@H](c2ccc(OCCO)cc2)[C@@]12C(=O)N(C(=O)OCCOC)c1ccc(C#CCCO)cc12 | 0.736
26 | C=C[C@H](C)[C@H](OC(=O)Nc1ccc(OC)cc1)c1ccc(OCCO)cc1 | -0.909
27 | COc1ccc(C#Cc2ccc3c(c2)[C@]2(C(=O)N3)[C@H](C(=O)N3CCCCCCC3)[C@H]3C(=O)O[C@H](c4ccccc4)[C@H](c4ccccc4)N3[C@@H]2c2ccc(O)cc2)cc1 | 0.729
28 | NCCCCCNC(=O)[C@H]1C[C@H]2C(=O)N[C@@H](Cc3ccccc3)C(=O)N2[C@H]1c1ccc(O)cc1 | 0.94
29 | CC(C)c1ccc(NN2C(C(O)Cc3ccccc3)C=CC3C(=O)N(c4ccccc4)C(=O)C32)cc1 (stereo not given) | 0.958
30 | Cc1ccc(S[C@]2(C(=O)NCc3ccccc3)CC(=O)N(Cc3cc(C(F)(F)F)cc(C(F)(F)F)c3)[C@@H]2c2ccc(CO)cc2I)cc1 | -0.885
